Data taken from PubChem BioAssay AID1159580 (chemical genetic matrix, 2015).
Several values for one entry are separate records, joined by “and”; a condition that tells them apart may be missing. Identical values can stand only once. Hit rate of the full screen: of about 5,500 compounds, about 2,000 (36%) were called active. About 18% were inconclusive and are not listed. Cut-off read from the data, not from the text of the source: active = normalized growth mostly below about 0.91 (no sharp cut-off); inconclusive = no clear call, values can overlap the other calls; inactive = mostly above about 0.92. The list shows a part of the results.

Experiment: chemical genetic growth profiling, strain panel (AID 1159580);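 note: tested at 20 µM; growth read once vehicle control cultures reached saturation at 30 °C; 1 = growth at the plate median or of vehicle wells; lower values mean less growth of the strain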
Conditions: S. cerevisiae deletion strains, growth OD

Measured: normalized growth

CC(=O)CC(c1ccccc1)c1c(O)c2ccccc2oc1=O (configuration not stated)
inactive: locus YAL013W, strain DEP1, active compounds read low 1.01 | locus YAL021C, strain ccr4, active compounds read low 1.01 | locus YAL026C, strain drs2, active compounds read low 0.991 | locus YAL030W, strain snc1, active compounds read low 0.991 | locus YBL061C, strain skt5, active compounds read low 0.998 | locus YBR009C, strain hhf1, active compounds read low 1 | locus YBR021W, strain FUR4, active compounds read low 0.996 | locus YBR023C, strain chs3, active compounds read low 0.996 | locus YBR171W, strain sec66, active compounds read low 0.991 | locus YBR229C, strain ROT2, active compounds read low 1 | locus YBR231C, strain swc5, active compounds read low 1 | locus YBR279W, strain paf1, active compounds read low 0.993 | locus YCL011C, strain gbp2, active compounds read low 0.999 | locus YCL016C, strain dcc1, active compounds read low 0.994 | locus YCL029C, strain bik1, active compounds read low 1.03 | locus YCL061C, strain MRC1, active compounds read low 1 | locus YCL069W, strain vba3, active compounds read low 1 | locus YCR088W, strain abp1, active compounds read low 1 | locus YDL005C, strain med2, active compounds read low 0.999 | locus YDL035C, strain GPR1, active compounds read low 1.02 | locus YDL040C, strain nat1, active compounds read low 0.994 | locus YDL074C, strain BRE1, active compounds read low 1.02 | locus YDL101C, strain DUN1, active compounds read low 1.02 | locus YDL134C, strain PPH21, active compounds read low 1.01 | locus YDL185W, strain tfp1, active compounds read low 1.01 | locus YDL192W, strain arf1, active compounds read low 1.02 | locus YDR001C, strain nth1, active compounds read low 0.993 | locus YDR069C, strain doa4, active compounds read low 1 | locus YDR101C, strain arx1, active compounds read low 1.02 | locus YDR137W, strain rgp1, active compounds read low 0.867 | locus YDR150W, strain NUM1, active compounds read low 1.01 | locus YDR159W, strain sac3, active compounds read low 1.02 | locus YDR162C, strain NBP2, active compounds read low 1.03 | locus YDR195W, strain ref2 1.01 | locus YDR297W, strain sur2, active compounds read low 1 | locus YDR318W, strain mcm21, active compounds read low 1.03 | locus YDR334W, strain swr1, active compounds read low 1 | locus YDR335W, strain msn5, active compounds read low 1.01 | locus YDR388W, active compounds read low 1 | locus YDR392W, strain spt3, active compounds read low 0.966 | locus YDR502C, strain sam2, active compounds read low 1.01 | locus YEL003W, strain gim4, active compounds read low 1.01 | locus YEL037C, strain rad23, active compounds read low 0.999 | locus YEL061C, strain CIN8 (second series), active compounds read low 0.999 | locus YEL061C, strain CIN8, active compounds read low 1.01 | locus YER015W, strain faa2, active compounds read low 0.987 | locus YER016W, strain bim1, active compounds read low 0.993 | locus YER110C, active compounds read low 1.03 | locus YER111C, strain swi4, active compounds read low 0.999 | locus YER155C, strain BEM2 (second series), active compounds read low 1.01 | locus YER155C, strain BEM2, active compounds read low 1 | locus YER167W, strain BCK2, active compounds read low 1.03 | locus YFR010W, strain ubp6, active compounds read low 1.01 | locus YGL078C, strain dbp3, active compounds read low 1.01 | locus YGL086W, strain mad1, active compounds read low 1.03 | locus YGL167C, strain pmr1, active compounds read low 0.986 | locus YGL173C, strain kem1, active compounds read low 1 | locus YGL227W, strain vid30, active compounds read low 0.988 | locus YGL240W, strain doc1, active compounds read low 1 | locus YGL248W, strain PDE1, active compounds read low 1.01 | locus YGL253W, strain hxk2, active compounds read low 1 | locus YGR078C, strain PAC10, active compounds read low 1.02 | locus YGR135W, strain pre9, active compounds read low 1.02 | locus YGR229C, strain SMI1, active compounds read low 1.02 | locus YGR252W, strain gcn5, active compounds read low 1.06 | locus YHR013C, strain ard1, active compounds read low 1.03 | locus YHR027C, strain rpn1, active compounds read low 0.994 | locus YHR030C, strain SLT2, active compounds read low 1.01 and 0.993 | locus YHR079C, strain IRE1 (second series), active compounds read low 1.01 | locus YHR079C, strain IRE1, active compounds read low 0.982 | locus YHR094C, strain hxt1, active compounds read low 1.02 | locus YHR129C, strain ARP1, active compounds read low 1 | locus YHR142W, strain chs7, active compounds read low 1.01 | locus YHR200W, strain rpn10, active compounds read low 1.02 | locus YIL066C, strain RNR3, active compounds read low 1.02 | locus YIL073C, strain SPO22, active compounds read low 1.1 | locus YIL125W, strain kgd1, active compounds read low 1.01 | locus YIR030C, strain dcg1, active compounds read low 1.02 | locus YJL092W, strain hpr5, active compounds read low 0.996 | locus YJL095W, strain BCK1 (second series), active compounds read low 0.992 | locus YJL095W, strain BCK1, active compounds read low 1.01 and 0.973 | locus YJL115W, strain asf1, active compounds read low 1 | locus YJL129C, strain trk1, active compounds read low 1.02 | locus YJL134W, strain LCB3, active compounds read low 1 | locus YJL154C, strain vps35, active compounds read low 0.995 | locus YJL164C, strain tpk1, active compounds read low 1.01 | locus YJL166W, strain qcr8, active compounds read low 1.01 | locus YJL168C, strain set2, active compounds read low 1 | locus YJL187C, strain SWE1 (second series), active compounds read low 1.02 | locus YJL187C, strain SWE1, active compounds read low 0.989 | locus YJR043C, strain POL32, active compounds read low 1.03 | locus YJR066W, strain TOR1, active compounds read low 0.925
